Compound activity (PubChem BioAssay)
Most compounds without a hit are left out; they make up all but 3.2% or so of the library.
RE007 growth inh: less growth of the S. pombe RE007 Vpr strain | hit rate 0.21% among 360,000 | Potency, µM (series often up to 92.2 µM), without a hit: top-dose activity change, negative = less growth, actives largely listed as inhibitors | S. pombe RE007 Vpr strain, BacTiter-Glo ATP luminescence, 24 h | AID 651644; active means well fitted falling curve with a large enough effect; inconclusive means small, poorly fitted or top-dose-only effect; inactive means no such curve, though single readings can be large or run the other way; further: nearly all actives have a fitted effect of over 50% in size
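Fission yeast strain RE007, carrying one chromosomally integrated HIV-1 vpr copy, was seeded at OD 0.01 in PMG+AL medium with 23 nL pinned compound. After 24 h at 30 °C and 99% humidity, viability was read by BacTiter-Glo luminescence.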
AmpC inh detg: inhibitors of E. coli AmpC beta-lactamase with detergent; hit rate 0.041% among 370,000; P00811; AmpC hydrolysis of nitrocefin, absorbance 480 nm, 0.01% Triton; AID 485294; Potency, µM (top dose mostly 114 µM), for the others: at the top dose activity change, negative = inhibition, usual class: inhibitors;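 further: 0% = no-compound wells and -100% = no-enzyme wells; nearly all actives have a fitted effect of over 25% in size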
Target sequence (P00811 whole entry, looked up): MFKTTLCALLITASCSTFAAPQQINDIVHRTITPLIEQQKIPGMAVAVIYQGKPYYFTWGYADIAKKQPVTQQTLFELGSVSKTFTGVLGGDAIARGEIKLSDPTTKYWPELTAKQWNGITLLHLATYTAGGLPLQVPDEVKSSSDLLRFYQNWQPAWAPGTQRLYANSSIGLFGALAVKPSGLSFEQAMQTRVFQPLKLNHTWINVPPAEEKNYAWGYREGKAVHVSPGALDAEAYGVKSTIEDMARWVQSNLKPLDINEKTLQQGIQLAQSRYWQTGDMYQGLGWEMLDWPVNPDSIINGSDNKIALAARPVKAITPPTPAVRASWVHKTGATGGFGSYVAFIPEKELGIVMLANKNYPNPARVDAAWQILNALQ
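20 mM phosphate pH 7.0 + 0.01% (detergent screen) or 0.0001% Triton X-100; 5.3 nM AmpC reagent; cpd preinc 15 min RT; nitrocefin (800 uM stock) to start; A480 q20 s × 4 min; Activity was normalised to no-enzyme and no-compound control wells.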
AmpC inh no detg: AmpC beta-lactamase inhibition without detergent | AmpC nitrocefin hydrolysis, absorbance 480 nm, 0.0001% Triton | Potency, µM (highest dose often 57.1 µM), for inactives: at the top dose activity change, negative = inhibition, hits mostly inhibitors | hit rate 0.52% among 330,000 | AID 485341;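 further: plate controls were no compound for no effect and no enzyme for full effect; nearly all actives have a fitted effect of over 20% in size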
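AmpC (5.3 nM in the dispensed reagent) in 20 mM phosphate pH 7.0 with 0.01% (detergent screen) or 0.0001% Triton X-100 was preincubated with compounds for 15 min at room temperature. Nitrocefin was then added from an 800 uM solution, and hydrolysis was followed at 480 nm.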
AMA1-RON2 inh: disrupts binding of P. falciparum AMA1 to RON2 | Potency, µM (series often up to 58.2 µM), inactives show at the highest dose activity change, negative = inhibition, usual class: inhibitors | AID 720542 | AlphaScreen AMA1-biotinylated RON2 peptide binding | hit rate 0.2% among 360,000;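 further: 0% = vehicle wells and -100% = peptide control; nearly all actives have a fitted effect of over 45% in size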
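AMA1 (3D7) with his tag at 25 nM final met compounds first, then biotinylated RON2 peptide at 25 nM; detection used donor plus acceptor beads, 10 µg/mL apiece, read by AlphaScreen after 30 min at room temperature.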
Sm TGR inh: blocks Schistosoma mansoni thioredoxin glutathione reductase; Q962Y6; purified TGR, DTNB reduction, TNB absorbance 405 nm; Potency, µM (top dose mostly 114 µM), for inactives: at the highest dose activity change, negative = inhibition, actives largely listed as inhibitors; hit rate 3% among 360,000; AID 485364; further: nearly all actives have a fitted effect of over 60% in size
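First, TGR (20 nM dispensed) and NADPH were mixed with compound. Second, a 15 min room-temperature incubation followed. Third, further NADPH and then DTNB were added to start the reaction. Finally, TNB absorbance was monitored kinetically.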
The depositor's hits bear a star; ? = inconclusive; . = no result given; ! = not active in a repeat; [ ] = remark or other dose. Unless noted, the call rests on the fitted dose curve; in most records, active means well fitted curve in the direction sought with a large enough effect; inconclusive means small, poorly fitted or top-dose-only effect, or another doubt; inactive means no such curve, though single readings can be large; an effect the other way counts as inactive or inconclusive. Unless noted, on the % scale 0 is the no-effect control and ±100 the full control effect; potency means the concentration at half of the fitted maximal effect.

SMILES | RE007 growth inh | AmpC inh detg | AmpC inh no detg | AMA1-RON2 inh | Sm TGR inh
Cc1ccccc1-n1nc2c(c1NC(=O)c1cc3ccccc3o1)CS(=O)(=O)C2 | -1% | -15% | -39% | 2% | -19%
Cc1csc2nc(-c3cccc(NC(=O)c4c(F)cccc4F)c3)cn12 | . | 8% | . | . | 6%
N#Cc1ccc2c(=O)n(-c3ccccc3)sc2c1 | 10µM* | . | . | 5% | .
CC(=O)c1ccc(S(=O)(=O)Nc2ccc(C(=O)NCC(c3cccs3)N3CCOCC3)cc2)cc1 (stereo not given) | -12% | ? | -15% | -8% | 14µM*
CC(=O)Nc1ccc(S(=O)(=O)/N=C2\C(=O)c3ccccc3C([O-])=C2n2cc[n+](-c3ccccn3)c2)cc1 | -23% | 4% | -8% | 12% | 7.1µM*
Cc1c(-c2nc(-c3ccc4c(c3)OCO4)no2)nnn1-c1cccc(C(F)(F)F)c1 | . | 3% | . | . | 8%
Cc1ccc(NC(=O)CN2C(=O)COc3ccc(S(=O)(=O)N4CCCCC4)cc32)cc1N(C)C | . | 14% | . | . | -8%
Cn1c(=O)[nH]c(=O)c2c1nc(Br)n2CCC(=O)c1ccccc1 | -11% | -3% | -20% | 1% | 13µM*
Cc1cc2oc(=O)cc(C)c2cc1NC(=O)CCC(=O)O | 9% | ? | -14% | -1% | -2%
Cc1nc2ccccc2c(=O)n1/N=C/c1ccc([N+](=O)[O-])o1 | . | 1% | -24% | . | 14µM*
CN(C)CCCn1c(=O)n(Cc2ccco2)c(=O)c2c3c(sc21)CCCCC3 | 4% | 4% | 136% | -25% | 35µM*
CC(=O)c1ccc(NC(=O)c2sc(-n3nc(C)c(Cc4ccccc4)c3C)nc2C)cc1 | . | 9% | . | . | -1%
Cc1cccc(NC(=O)CN(C)S(=O)(=O)c2ccc3c(c2)c(=O)n(C)c(=O)n3C)c1 | . | -9% | . | . | 1%
Cc1ccc(C)n1-c1nnc(N2CCCC(C(=O)Nc3ccc(C(C)C)cc3)C2)s1 (stereo not given) | . | -12% | . | . | -16%
CCC(C(=O)N(C)Cc1ccccc1)n1nc(C)c2sc3ccccc3c2c1=O (stereo not given) | . | -3% | . | . | -6%
Cc1ccc(C2=Nc3ccccc3NC(C)(c3ccc(C)o3)C2)o1 (stereo not given) | -16% | 0% | -15% | -1% | 35µM*
O=S(=O)(c1ccccc1Cl)N1CCCC1c1nc(-c2ccc(Cl)cc2)no1 (stereo not given) | 22% | -3% | 0.32µM* | 13% | -2%
CCN(CC)S(=O)(=O)c1cccc(NC(=O)COC(=O)c2cc(C)oc2C)c1 | 28% | ? | -27% | -5% | -8%
CC(=O)Cc1cc(O)c2ccccc2c1OC(=O)c1ccccc1 | 3% | 1% | -4% | -14% | .
Cc1cc(C)cc(NC(=O)CSc2nnc(COc3ccccc3Cl)o2)c1 | . | -10% | . | . | 11%
Cc1cc(CN2CCCC(N3CCc4ccccc4C3)C2)cc(C)c1O (stereo not given) | 10% | ? | -10% | 6% | 45µM*
Oc1c(Br)cc(Cl)cc1C=Nc1ccccc1Br | -12% | ? | -19% | 3%[2.32 µM] | 22µM*
O=C(OC[C@H]1O[C@@H](OC(=O)c2cc(O)c(O)c(OC(=O)c3cc(O)c(O)c(O)c3)c2)[C@H](OC(=O)c2cc(O)c(O)c(OC(=O)c3cc(O)c(O)c(O)c3)c2)[C@@H](OC(=O)c2cc(O)c(O)c(OC(=O)c3cc(O)c(O)c(O)c3)c2)[C@@H]1OC(=O)c1cc(O)c(O)c(OC(=O)c2cc(O)c(O)c(O)c2)c1)c1cc(O)c(O)c(OC(=O)c2cc(O)c(O)c(O)c2)c1 | . | ? | ? | . | 45µM*
COC(CN(C(=O)CCl)C(C(=O)NC1CCCCC1)c1ccc(Cl)cc1)OC (stereo not given) | -4% | -12% | -29% | 2% | 22µM*
O=C(O)CCc1nnc2cnc3ccccc3n12 | . | 20% | . | . | 2%
SMILES | RE007 growth inh | AmpC inh detg | AmpC inh no detg | AMA1-RON2 inh | Sm TGR inh
Cc1onc(-c2ccccc2)c1C(=O)N(Cc1ccco1)Cc1cccs1 | 5% | -5% | -19% | -11% | 18µM*
CN(C)CCn1nnnc1SCC1=C(C(=O)O)N2C(=O)[C@@H](NC(=O)Cc3csc(N)n3)[C@H]2SC1 | 9%[18.4 µM] | ? | -23% | 28% | 32µM*
Cc1oc(-c2ccc(Cl)cc2)nc1CS(=O)CC(=O)NCc1ccccn1 (stereo not given) | -1% | 2% | 36% | 84% | 40µM*
O=C1CC(N2CCOCC2)C(=O)N1c1cc(Cl)cc(Cl)c1 (stereo not given) | 11µM* | -3% | 5% | 6% | 35µM*
COc1ccc(CCNC(=O)c2ccc3c(c2)N=C(C)c2ccccc2S3)cc1OC | . | 20% | . | . | 3%
CCN(CC)CC#CCC(O)(c1ccccc1)c1ccccc1 | -4% | 0% | 2% | -3% | -16%[57.1 µM]
COc1ccc(NC(=O)c2sc3nc(C)c(C(=O)Nc4ccc(C)cc4C)c(-c4ccc(C)o4)c3c2N)cc1 | . | 16% | . | . | 9%
COc1ccc(OC)c(NC(=O)c2c(NCc3ccc(OC)c(OC)c3)sc3c2CCC3)c1 | . | 2% | . | . | -5%
COC(=O)c1ccc(CSc2ccc3nnc(-c4ccc(OC)cc4)n3n2)o1 | . | 6% | -16% | . | ?
COc1ccccc1C(=O)N/C(=C/c1ccco1)C(=O)Nc1cccc(C(=O)O)c1 | 17% | 3% | 1% | 12% | 50µM*
CCCCCc1cc(=O)oc2c(C(CCN3CCN(c4ccccc4)CC3)c3ccc(N(C)C)cc3)c(OC)cc(OC)c12 (stereo not given) | -9% | -4% | 79% | 11µM* | 7%
COc1ccc2c(c1)CCc1c(C(=O)Nc3c(C)nn(Cc4ccccc4)c3C)noc1-2 | -2% | -5% | 5% | -13% | 89µM*!
Clc1ccc(/C=N/Nc2nc(Cl)nc3ccccc23)cc1 | -1% | 9% | 18µM* | 55% | 9%
COc1cccc(-c2nc(CS(=O)CC(=O)NCCc3ccccc3)c(C)o2)c1 (stereo not given) | 1% | 2% | 71% | 22% | 20µM*
Cc1cccc(NC(=O)C(NS(=O)(=O)c2ccc3c(c2)CCC(=O)N3)c2ccccc2)n1 (stereo not given) | -1% | -6% | 25µM* | 14% | 3%
CSc1ccc(CCNc2ncnc3onc(-c4ccc(Cl)cc4)c23)cc1 | . | ? | . | . | 0%
CC1(c2nnc(-c3ccncc3)o2)CC(c2ccc([N+](=O)[O-])cc2)=NO1 (stereo not given) | 11% | 1% | 53% | -10% | 35µM*
Cc1cc(-c2ccccc2)[nH]c(=O)c1C#N | 5% | -7% | -23% | 20% | -2%
